# Compounds with a hit are over-represented: about 2.7% of the library has one in this group of screens.
# GLP-1R inv ag: GLP-1 receptor (human) inverse agonism; P43220; HEK293 GLP-1R CRE-luciferase, luminescence, 24 h; GLP-1R form is constitutively active; Potency, µM (highest dose often 38.3 µM), actives largely listed as inhibitors; actives 1.6% (n = 410,000); AID 624417; note: nearly all actives have a fitted effect of over 55% in size
# Target sequence (P43220 whole entry, looked up): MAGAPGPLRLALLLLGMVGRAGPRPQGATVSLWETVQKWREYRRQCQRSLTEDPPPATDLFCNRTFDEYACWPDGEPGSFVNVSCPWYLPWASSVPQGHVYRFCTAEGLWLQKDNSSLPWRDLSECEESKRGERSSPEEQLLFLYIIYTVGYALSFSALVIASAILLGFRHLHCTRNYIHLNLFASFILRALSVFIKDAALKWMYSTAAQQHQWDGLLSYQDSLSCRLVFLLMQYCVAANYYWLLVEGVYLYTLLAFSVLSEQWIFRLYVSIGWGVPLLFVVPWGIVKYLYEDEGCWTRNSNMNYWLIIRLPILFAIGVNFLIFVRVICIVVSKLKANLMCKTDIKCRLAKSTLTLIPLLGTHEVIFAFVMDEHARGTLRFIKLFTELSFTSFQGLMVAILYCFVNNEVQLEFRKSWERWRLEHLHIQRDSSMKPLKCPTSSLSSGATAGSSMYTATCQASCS
#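 Inverse agonists were sought by their lowering of basal cAMP reporter luciferase output in HEK293 cells stably carrying constitutively active human GLP-1R, after 24 h compound treatment.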
# HEK293 tox: cytotoxicity counter-screen for GLP-1 receptor inverse agonists | actives 0.13% (n = 410,000) | HEK293 cAMP-luciferase reporter cells, luminescence, 24 h | Potency, µM (titrated, usually from 38.3 µM), usual class: inhibitors;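 note: loss of luciferase light is scored as toxicity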
#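 Quantitative HTS format, 1536 wells, 200 cells/uL seeded. Compounds: 23 nL, 24 h, 37 °C. Detection: luciferase reagent, luminescence at 12 min RT; decreased signal taken as cytotoxic.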
# mIDH1 inhibitor: blocks human mutant IDH1 R132H enzyme; O75874; IDH1-R132H enzyme, NADPH consumption, diaphorase/resazurin fluorescence; Potency, µM (highest dose often 76.6 µM), most hits filed as inhibitors; actives 0.093% (n = 390,000); AID 602179; note: nearly all actives have a fitted effect of over 65% in size
#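 IDH1-R132H (0.5 ug/mL dispensed) in pH 7.5 Tris buffer was preincubated 30 min with compound, then given a substrate mix of 0.016 mM NADPH and 2 mM alpha-KG for 80 min at room temperature; remaining NADPH was read by diaphorase/resazurin fluorescence.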
# GLP1R ag: GLP-1 receptor (human) agonism; HEK293 GLP-1R CRE-luciferase, luminescence, 4-6 h; cells express a hypersensitive GLP-1R form; Potency, µM (doses to about 45.6 µM), most hits filed as activators; actives 0.007% (n = 380,000)
# TrxR1 substrate: is turned over as a substrate by rat TrxR1; O89049; purified TrxR1 substrate turnover, NADPH consumption readout; Potency, µM (titrated, usually from 114 µM); actives 0.01% (n = 390,000); note: nearly all actives have a fitted effect of over 50% in size
#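 Rat TrxR1, dispensed at 90 nM, was prereduced with 400 uM NADPH (final) for 5 min at ~22 deg C, then incubated with compound 15 min before 400 uM selenite. A first-read NADPH fluorescence drop versus no-compound background flagged substrates.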
# rTrxR1 inhibitor: inhibitors of rat thioredoxin reductase 1 | Potency, µM (titrated, usually from 114 µM), usual class: inhibitors | O89049 | recombinant rTrxR1, NADPH fluorescence consumption, selenite substrate | actives 1% (n = 390,000); note: nearly all actives have a fitted effect of over 65% in size
#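 Rat TrxR1 (90 nM in the dispensed reagent) was pre-reduced with 400 uM NADPH for 5 min at room temperature, then incubated with compound for 15 min. After 400 uM selenite was added, NADPH fluorescence (Ex 340/Em 450 nm) was followed for 8 min.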
# Hits are given with their value; - = inactive; ? = inconclusive; . = no result shown; [ ] = remark or other dose. Calls come from the whole dose curve; as a rule, active = well fitted curve in the direction sought with a large enough effect; inconclusive = small, poorly fitted or top-dose-only effect, or another doubt; inactive = no such curve, though single readings can be large; an effect the other way counts as inactive or inconclusive.
SMILES,GLP-1R inv ag,HEK293 tox,mIDH1 inhibitor,GLP1R ag,TrxR1 substrate,rTrxR1 inhibitor
CCOc1ccc(S(=O)(=O)N(CC(=O)N2CCc3ccccc32)Cc2ccco2)cc1,8.91µM,-,-,-,-,-
Cc1cc(Cl)ccc1OCC(=O)N(Cc1ccco1)Cc1ccccc1F,11µM,-,-,.,-,-
CC(C)Cn1c(N)c(C(=O)COC(=O)CC23CC4CC(CC(C4)C2)C3)c(=O)n(C)c1=O,2.8µM,-,-,-,-,-
CCc1cccc(OCC(=O)Nc2ccc(C)c(S(=O)(=O)N3CCCCCC3)c2)c1,5.01µM,-,-,-,-,-
CCOc1ccccc1CNC(=O)CN1C(=O)c2cccnc2Oc2ccc(C)cc21,?,-,-,.,-,-
Cc1onc(-c2c(F)cccc2Cl)c1C(=O)OCC(=O)NC(=O)NCC(C)C,13µM,-,-,-,-,-
CC(C)(C)OC(=O)NCC12C=CC(O1)C1C(=O)N(Cc3ccccc3)C(=O)C12 (configuration not stated),?,-,-,-,-,?
CCOC(=O)C1=CC[C@@H](c2ccccc2)N(S(=O)(=O)c2ccc(C)cc2)[C@H]1C=C(C)C,?,-,.,-,.,.
CC1(C)O[C@H]2[C@@H](O1)[C@@H](C(=O)Nc1ccccc1C(F)(F)F)O[C@@H]1OC(C)(C)O[C@@H]12,-,-,-,.,-,-
O=C(CCCN1C(=O)S/C(=C/C=C/c2ccccc2)C1=O)Nc1ccc(C(=O)O)cc1,-,-,-,-,-,79µM
Cn1cnc(S(=O)(=O)N2CCC(C(=O)N3CCN(c4ccc(Cl)cc4)CC3)CC2)c1,-,-,-,.,-,-
COc1ccccc1NC(=O)/C=C\c1ccco1,-,-,-,-,-,3.5µM
COc1ccc(NC(C)=O)c([N+](=O)[O-])c1[N+](=O)[O-],-,-,-,-,-,5µM
N#CCCn1cc(C=C(C#N)C#N)c(-c2ccc(-c3ccccc3)cc2)n1,-,-,-,-,-,79µM
CN(C)c1ccc(CNC(=O)CCCN2C(=O)CCn3nc(-c4cccn4C)cc32)cc1,-,-,-,.,-,-
Nc1[nH]c(=S)nc2nnsc12,.,.,.,.,-,-
O=c1[nH][nH]c2c1[C@H](c1ccc(F)cc1)O[C@H](C1CCCCC1)C2,2.8µM,-,.,-,.,.
Cc1cccc(NC(=S)NC(NC(=O)c2ccco2)C(Cl)(Cl)Cl)c1 (configuration not stated),1.12µM,?,-,-,-,-
CN(C)c1ccc(/C=C/c2cc3ccccc3c[n+]2C)cc1,.,.,.,.,-,-
O=C(Nc1cccc(F)c1)N(Cc1ccc(Cl)cc1)CC(O)C(F)(F)F (configuration not stated),5.6µM,?,-,-,-,-
O=C1C(C2=C(O)c3ccccc3C2=O)=Nc2ccccc21,-,-,-,-,35.5µM,14.1µM
Cc1ccc(-n2nnnc2CCl)cc1,?,-,-,-,-,14.1µM
C=CCCN(C(CC(C)C)C(=O)OC)S(=O)(=O)c1cc(Br)ccc1Br (configuration not stated),11µM,-,-,-,-,-
Cc1cc(C)nc(-n2nc(C)cc2NC(=O)c2cccc(S(=O)(=O)N(C)C)c2)n1,-,-,-,-,-,-
COc1ccc(C2Nc3ccccc3C(=O)N2Cc2ccccc2)cc1COc1ccc([N+](=O)[O-])c(C)c1 (configuration not stated),.,.,.,.,-,-
SMILES,GLP-1R inv ag,HEK293 tox,mIDH1 inhibitor,GLP1R ag,TrxR1 substrate,rTrxR1 inhibitor
Fc1cccc(Cn2cc(C(=S)N3CCCCC3)c3ccccc32)c1,7.9µM,-,-,-,-,-
CCCCCCOC(=O)C[N+](C)(C)CCOC1CC2CCC1(C)C2(C)C (configuration not stated),-,-,-,-,-,-
Cc1oc(-c2ccc(C(=O)N(C)Cc3ccccc3)cc2)nc1CN1CCc2ccccc21,11µM,-,-,-,-,-
O=C(Nc1ccccc1N1CCCC1)C1CCN(S(=O)(=O)c2ccccc2C(F)(F)F)CC1,?,-,-,-,-,-
O=S(=O)(NCc1ccc(Cl)cc1)c1ccc2[nH]c3c(c2c1)CCCC3,?,?,-,.,-,-
Oc1c(CN2CCN(c3ccccn3)CC2)cc(Cl)c2cccnc12,0.5µM,?,-,-,-,-
CCN1CCN(c2cc(C)c3cc(NC(=S)NCc4cccs4)ccc3n2)CC1,?,?,-,-,-,-
CC(C)(C)N(Cc1ccccc1)C(=O)c1ccc(Br)o1,-,-,-,-,-,-
COC(=O)c1ccc(C(=O)N2CCCC(Nc3ccc(C(C)C)cc3)C2)cc1 (configuration not stated),-,-,-,-,-,-
CCCCOc1ccccc1C1C(C(N)=O)=C(C)Nc2nnnn21 (configuration not stated),-,-,-,-,-,-
Cc1ccc(C(CC(=O)NCCCN(C)C)c2ccc(OC(C)C)cc2)cc1 (configuration not stated),11µM,-,-,-,-,-
CCN(C(=O)CSc1nnnn1C)C1CCCCC1,-,-,-,-,-,-
COc1cc(CN(C)C(C)C(=O)Nc2ccc([N+](=O)[O-])cc2Cl)ccc1OC(F)F (configuration not stated),-,-,-,-,-,-
COc1ccc(OC)c([N+](=O)[O-])c1C(N)=O,-[0.307 µM],-[0.307 µM],-,-,-,-
Cc1cc(-n2c(C)cc(C(=O)CN3C(=O)C(=O)N(C)C3=O)c2C)no1,-,-,-,-,-,-
CNCCCC1Sc2ccccc2Oc2ccccc21 (configuration not stated),5µM,?,-,-,-,-
CCCCCCCOC(=O)C[N+](C)(C)CCOC1CC2CCC1(C)C2(C)C (configuration not stated),?,11µM,-,-,-,-
C[C@H]1CN([C@@H](C)CO)C(=O)Cc2cc(NC(=O)CCC(F)(F)F)ccc2O[C@H]1CN(C)Cc1ccc(C(F)(F)F)cc1,10µM,-,-,-,-,-
COc1cccc(/C=N/NC(=O)C(=O)N/N=C/c2cccc(OC)c2O)c1O,-,-,-,-,-,-
CC1(c2ccccc2)NC(=O)N(CC(=O)Nc2ccc(Cl)c(S(=O)(=O)N3CCCCC3)c2)C1=O (configuration not stated),?,-,-,-,-,-
Cc1cc(S(=O)(=O)NCc2ccco2)c(C)cc1Cl,-,-,-,-,-,71µM
Cc1cccc(C(=O)N2CCc3cc(CNC(=O)c4ccnn4C)ccc32)c1,-,-,-,.,-,-
C=CCc1cccc(/C=N/NC(=O)CNc2cccc3ccccc23)c1O,?,?,-,-,-,-
C=CCNC(=S)Nc1cc(C)ccn1,10µM,?,-,-,-,-

# Screening data (PubChem BioAssay)
